The values below come from PubChem BioAssay (NCATS).

A number with no mark means an inactive call. Results filed as inconclusive are left out. Activity calls are given as the source filed them. Unless noted, calls follow the shape of the dose curve; as a rule, active = well fitted curve in the direction sought with a large enough effect; inconclusive = small, poorly fitted or top-dose-only effect, or another doubt; inactive = no such curve, though single readings can be large; an effect the other way counts as inactive or inconclusive. Bounds are passed on as bounds.

Experiment [1] deals with Glucocorticoid receptor (Homo sapiens) (UniProt P04150). Nature of the experiment: GR-EFC Redistribution (AID 451; calls by dose curve; also: potency is read from the fitted curve at half-maximal effect). Conditions: CHO-K1 GR-EFC translocation, beta-gal luminescence, 2 h. In outline:
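CHO-K1 cells stably expressing nuclear-localized β-gal enzyme acceptor and GR fused C-terminally to the enzyme donor fragment; ligand-driven nuclear translocation restores β-gal by complementation. Compounds titrated up to 46 uM final, 2 h at 37 °C; luminescence read.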

Experiment [2] deals with Mitogen-activated protein kinase 10 (Mus musculus) (UniProt Q61831). Nature of the experiment: JNK3 AlphaScreen Assay (AID 530; active = well fitted curve in either direction with a large enough effect, not every such curve was filed as active;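 also: kinase came from lysate of stimulated human HepG2 cells; signal reports phosphorylation of biotinylated GST-cJun 1-79 at Ser73 with 10 µM ATP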). The settings on record: JNK3 lysate, c-Jun phosphorylation; series mostly up to 57.1 µM. Summed up:
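JNK3 came from HepG2 lysates pre-activated with IL-1beta and TNF-alpha and phosphorylated biotinylated GST-cJun (1-79) at 10 uM ATP, pH 7.6, room temperature. Compounds were titrated. AlphaScreen signal used anti-phospho-cJun (Ser73) antibody.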
(In general: Bead proximity is the source of the signal in Alpha formats.)

Experiment [3] has as its target 3',5'-cyclic-AMP phosphodiesterase 4B (Homo sapiens) (UniProt Q07343). As to the kind of experiment: qHTS Assay for Inhibitors of PDE-IV (AID 607; active = well fitted activation curve with a large enough effect in the main read-out, with a control signal flat, not every such curve was filed as active). Conditions: HEK293 ACTOne CNG channel cells, membrane potential fluorescence; series mostly up to 22.9 µM. Summed up:
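Live HEK293 cells with a modified cyclic nucleotide-gated (CNG) channel report intracellular cAMP via membrane-potential dye fluorescence (ex 535/em 590 nm). Endogenous PDE-IV was targeted. Compounds were tested at up to 22.9 uM final; RO 20-1724 100 uM served as control.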
In general terms: qHTS replaces the single test concentration by a dilution series.

In experiment [4] the target is Cytochrome P450 2D6 (Homo sapiens) (UniProt P10635). Nature of the experiment: qHTS Assay for Inhibitors and Substrates of Cytochrome P450 2D6 (AID 891).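 Also: luciferin methyl ether substrate demethylated by CYP2D6 with NADPH regeneration; nearly all actives have a fitted effect of over 60% in size.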 The settings on record: recombinant CYP2D6, luciferin-ME EGE luminescence; series mostly up to 57.1 µM. Summed up:
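Human CYP2D6 (5 nM) with 30 uM Luciferin-ME EGE (at Km) in 100 mM KPO4, compound preincubated 10 min, then NADPH regeneration system for 60 min at room temperature. Luciferin read by luminescence; normalized to 1.43 uM quinidine.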

Experiment [5] addresses Cytochrome P450 2C19 (Homo sapiens) (UniProt P33261). Nature of the experiment: qHTS Assay for Inhibitors and Substrates of Cytochrome P450 2C19 (AID 899). Also: nearly all actives have a fitted effect of over 60% in size. Also: potency is read from the fitted curve at half-maximal effect. Conditions: recombinant CYP2C19, luciferin-H EGE luminescence; series mostly up to 57.1 µM. In outline:
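Human CYP2C19 (5nM) with Luciferin-H EGE at 10uM (its KM) in 50mM KPO4 was preincubated with compound for 10 min at 37C. NADPH regeneration started a 60 min 37C reaction. Luciferin was read by luminescence, normalized to 57uM ketoconazole.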

For experiment [6], the target named is Glucocorticoid receptor (Homo sapiens) (UniProt P04150). Nature of the experiment: GR-GFP Redistribution (AID 450;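 active = compounds whose dose series gives a full or clear partial fitted curve of increased nuclear translocation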; also: potency is read from the fitted curve at half-maximal effect). The settings on record: U2OS GR-GFP nuclear translocation, laser cytometry, 2 h; series mostly up to 20.6 µM.
Sequence of Glucocorticoid receptor (Homo sapiens) (P04150 whole entry, looked up, the tested form may be a part): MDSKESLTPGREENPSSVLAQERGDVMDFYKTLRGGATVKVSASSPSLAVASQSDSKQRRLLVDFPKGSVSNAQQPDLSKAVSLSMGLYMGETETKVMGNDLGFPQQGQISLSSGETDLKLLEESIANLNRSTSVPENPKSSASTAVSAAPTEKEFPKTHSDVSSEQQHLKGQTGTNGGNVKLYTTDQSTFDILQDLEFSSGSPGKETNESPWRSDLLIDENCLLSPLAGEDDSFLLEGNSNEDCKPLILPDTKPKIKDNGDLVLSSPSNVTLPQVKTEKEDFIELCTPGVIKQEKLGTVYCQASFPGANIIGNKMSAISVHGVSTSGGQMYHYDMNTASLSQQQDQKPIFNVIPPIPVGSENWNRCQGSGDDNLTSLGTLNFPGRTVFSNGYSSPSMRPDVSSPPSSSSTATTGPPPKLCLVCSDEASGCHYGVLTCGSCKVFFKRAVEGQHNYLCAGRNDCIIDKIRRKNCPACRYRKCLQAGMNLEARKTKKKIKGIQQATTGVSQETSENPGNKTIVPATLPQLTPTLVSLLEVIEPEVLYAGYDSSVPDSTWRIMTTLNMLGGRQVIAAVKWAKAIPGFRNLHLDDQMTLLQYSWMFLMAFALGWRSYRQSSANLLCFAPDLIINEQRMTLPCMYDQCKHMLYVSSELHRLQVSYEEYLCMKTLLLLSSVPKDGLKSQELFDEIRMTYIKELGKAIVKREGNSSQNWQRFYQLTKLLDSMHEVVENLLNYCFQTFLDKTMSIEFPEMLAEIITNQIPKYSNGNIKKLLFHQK
For experiment [7], the target named is Cytochrome P450 3A4 (Homo sapiens) (UniProt P08684). Nature of the experiment: qHTS Assay for Inhibitors and Substrates of Cytochrome P450 3A4 (AID 884). Also: potency is read from the fitted curve at half-maximal effect; nearly all actives have a fitted effect of over 50% in size. Conditions: recombinant CYP3A4, Luciferin-PPXE luminescence; series mostly up to 57.1 µM. Summed up: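 20 nM human CYP3A4 with 25 uM Luciferin-PPXE (at KM) in 200 mM KPO4, preincubated 10 min with compound; NADPH regeneration started a 60 min RT reaction. Luciferin detected by luminescence, normalized to 57 uM ketoconazole as full inhibition.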
Sequence of Cytochrome P450 3A4 (Homo sapiens) (P08684 whole entry, looked up): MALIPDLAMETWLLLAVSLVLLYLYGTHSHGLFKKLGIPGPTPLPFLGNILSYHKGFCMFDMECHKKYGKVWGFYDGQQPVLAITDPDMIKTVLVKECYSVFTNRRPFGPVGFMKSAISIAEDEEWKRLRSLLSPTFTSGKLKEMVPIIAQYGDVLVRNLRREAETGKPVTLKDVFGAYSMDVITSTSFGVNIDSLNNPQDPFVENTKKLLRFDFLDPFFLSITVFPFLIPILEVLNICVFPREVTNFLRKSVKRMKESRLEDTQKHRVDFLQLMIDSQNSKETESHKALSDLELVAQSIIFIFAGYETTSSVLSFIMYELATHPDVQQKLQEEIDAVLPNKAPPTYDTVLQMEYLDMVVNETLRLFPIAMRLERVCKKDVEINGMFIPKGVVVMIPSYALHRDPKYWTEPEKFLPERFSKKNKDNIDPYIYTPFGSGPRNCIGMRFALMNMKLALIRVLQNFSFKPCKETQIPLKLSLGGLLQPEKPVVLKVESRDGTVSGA

For experiment [8] the target is unchanged. Nature of the experiment: qHTS Assay for Activators of Cytochrome P450 3A4 (AID 885). Also: nearly all actives have a fitted effect of over 65% in size. The settings on record: recombinant CYP3A4, Luciferin-PPXE luminescence, 60 min; series mostly up to 57.1 µM. In outline: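 Quantitative HTS format: compounds preincubated with 20nM human CYP3A4 and Luciferin-PPXE substrate at KM, reaction started by NADPH regeneration, stopped after 60 min, luciferase luminescence read 20 min later.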

Experiment [9] has as its target DNA dC->dU-editing enzyme APOBEC-3G (Homo sapiens) (UniProt Q9HC16). Nature of the experiment: qHTS for inhibitors of Vif-A3G interactions: Validation (AID 588379). Conditions: Vif-A3G protein interaction assay; series mostly up to 46.1 µM. In outline: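 HeLa cells stably expressing Vif and A3G-eYFP, 700 cells/well, incubated overnight at 37 deg C, then exposed to compound overnight at 37 deg C. Inhibition of Vif-mediated degradation read as increased yellow fluorescence (Ex 488/Em 500-530) by laser-scanning cytometry.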

The target in experiment [10] is Cytochrome P450 2C9 (Homo sapiens) (UniProt P11712). Nature of the experiment: qHTS Assay for Inhibitors and Substrates of Cytochrome P450 2C9 (AID 883). Also: nearly all actives have a fitted effect of over 60% in size. The settings on record: recombinant CYP2C9, luciferin-H luminescence, 60 min; series mostly up to 57.1 µM. In outline: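 Human CYP2C9 (10nM) hydroxylated Luciferin-H (100uM, at its KM) to luciferin in 25mM KPO4. Compound was preincubated 10 min at 37C, then NADPH regeneration started a 60 min reaction at 37C. Luminescence was read after detection reagent, normalized to 57uM sulphaphenazole.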
Sequence of Cytochrome P450 2C9 (Homo sapiens) (P11712 whole entry, looked up): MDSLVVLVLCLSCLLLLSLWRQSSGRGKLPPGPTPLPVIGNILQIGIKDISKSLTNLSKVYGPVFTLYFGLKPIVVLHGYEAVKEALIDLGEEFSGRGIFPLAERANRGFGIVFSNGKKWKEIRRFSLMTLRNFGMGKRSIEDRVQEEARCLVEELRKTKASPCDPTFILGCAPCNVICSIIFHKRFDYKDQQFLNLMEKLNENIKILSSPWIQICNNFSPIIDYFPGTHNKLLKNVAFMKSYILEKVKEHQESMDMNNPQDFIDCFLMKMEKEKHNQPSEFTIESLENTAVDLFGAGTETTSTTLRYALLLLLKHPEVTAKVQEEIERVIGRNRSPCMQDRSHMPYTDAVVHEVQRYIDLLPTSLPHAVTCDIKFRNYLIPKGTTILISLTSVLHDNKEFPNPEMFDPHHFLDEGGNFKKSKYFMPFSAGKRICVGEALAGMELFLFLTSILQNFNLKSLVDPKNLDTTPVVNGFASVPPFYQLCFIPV

Sequence of Cytochrome P450 2C19 (Homo sapiens) (P33261 whole entry, looked up): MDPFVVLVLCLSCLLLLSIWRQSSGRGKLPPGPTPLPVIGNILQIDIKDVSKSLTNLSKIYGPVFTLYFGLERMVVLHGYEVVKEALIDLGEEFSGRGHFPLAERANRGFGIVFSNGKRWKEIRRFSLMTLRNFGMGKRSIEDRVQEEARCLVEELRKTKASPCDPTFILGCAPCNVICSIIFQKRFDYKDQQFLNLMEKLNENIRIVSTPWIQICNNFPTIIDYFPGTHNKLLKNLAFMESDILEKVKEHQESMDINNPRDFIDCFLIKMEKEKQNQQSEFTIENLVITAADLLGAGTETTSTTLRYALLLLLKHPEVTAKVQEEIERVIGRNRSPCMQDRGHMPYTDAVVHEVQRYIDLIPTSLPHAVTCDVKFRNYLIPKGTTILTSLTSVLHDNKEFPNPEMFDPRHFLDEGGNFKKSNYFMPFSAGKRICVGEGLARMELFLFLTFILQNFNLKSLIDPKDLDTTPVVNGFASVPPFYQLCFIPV
Sequence of 3',5'-cyclic-AMP phosphodiesterase 4B (Homo sapiens) (Q07343 whole entry, looked up): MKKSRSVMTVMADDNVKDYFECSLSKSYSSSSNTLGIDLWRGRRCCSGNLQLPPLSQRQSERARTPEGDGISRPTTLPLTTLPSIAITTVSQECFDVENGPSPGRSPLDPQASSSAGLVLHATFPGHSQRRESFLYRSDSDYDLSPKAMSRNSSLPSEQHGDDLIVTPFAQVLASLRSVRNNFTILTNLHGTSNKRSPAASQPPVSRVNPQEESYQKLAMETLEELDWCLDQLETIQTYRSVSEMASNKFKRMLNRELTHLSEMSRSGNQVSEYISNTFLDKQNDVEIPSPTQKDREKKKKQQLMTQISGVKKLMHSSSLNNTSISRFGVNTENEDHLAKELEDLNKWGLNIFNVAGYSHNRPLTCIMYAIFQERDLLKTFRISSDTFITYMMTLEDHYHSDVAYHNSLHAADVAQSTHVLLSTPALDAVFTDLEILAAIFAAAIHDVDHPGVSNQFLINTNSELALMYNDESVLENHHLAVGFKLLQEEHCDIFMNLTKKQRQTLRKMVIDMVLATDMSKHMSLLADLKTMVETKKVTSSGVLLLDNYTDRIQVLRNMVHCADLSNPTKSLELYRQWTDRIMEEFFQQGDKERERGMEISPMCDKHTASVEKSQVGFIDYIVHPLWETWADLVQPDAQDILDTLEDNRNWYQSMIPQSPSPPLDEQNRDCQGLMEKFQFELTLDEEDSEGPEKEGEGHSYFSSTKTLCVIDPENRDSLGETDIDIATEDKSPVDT
Sequence of Cytochrome P450 2D6 (Homo sapiens) (P10635 whole entry, looked up): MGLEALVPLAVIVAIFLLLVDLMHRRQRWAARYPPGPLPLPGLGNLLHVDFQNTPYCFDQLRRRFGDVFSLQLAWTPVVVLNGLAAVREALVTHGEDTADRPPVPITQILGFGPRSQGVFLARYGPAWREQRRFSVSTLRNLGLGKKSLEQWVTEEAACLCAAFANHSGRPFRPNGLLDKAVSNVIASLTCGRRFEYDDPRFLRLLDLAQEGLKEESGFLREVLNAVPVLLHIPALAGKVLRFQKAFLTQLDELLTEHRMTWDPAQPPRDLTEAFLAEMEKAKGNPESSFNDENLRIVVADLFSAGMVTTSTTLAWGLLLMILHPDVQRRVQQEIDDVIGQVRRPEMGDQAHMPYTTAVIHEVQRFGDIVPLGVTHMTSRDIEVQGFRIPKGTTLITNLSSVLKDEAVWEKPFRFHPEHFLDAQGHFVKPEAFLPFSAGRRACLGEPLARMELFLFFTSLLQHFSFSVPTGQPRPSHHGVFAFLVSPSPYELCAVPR
Sequence of DNA dC->dU-editing enzyme APOBEC-3G (Homo sapiens) (Q9HC16 whole entry, looked up): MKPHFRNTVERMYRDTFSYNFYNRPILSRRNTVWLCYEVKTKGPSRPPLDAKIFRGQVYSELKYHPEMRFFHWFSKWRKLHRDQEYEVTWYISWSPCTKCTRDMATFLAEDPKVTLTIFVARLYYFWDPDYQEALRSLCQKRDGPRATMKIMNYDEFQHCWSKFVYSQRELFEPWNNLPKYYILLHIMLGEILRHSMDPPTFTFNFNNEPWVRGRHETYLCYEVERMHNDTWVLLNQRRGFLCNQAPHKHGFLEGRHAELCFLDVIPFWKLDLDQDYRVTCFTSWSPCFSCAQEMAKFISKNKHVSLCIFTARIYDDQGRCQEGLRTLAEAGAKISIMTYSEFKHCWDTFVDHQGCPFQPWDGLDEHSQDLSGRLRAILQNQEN

For the compound `CC(C)C[C@@H](CC(=O)N[C@@H](CCCN)CC(=O)N[C@@H]1CCNC[C@H]1C(=O)N[C@H](CC(=O)N[C@@H](CCC(=O)O)CC(=O)O)Cc1ccccc1)NC(=O)[C@@H]1CNCC[C@H]1N`, the Potency in experiment [1] is more than 46 µM. In addition, the Potency result in experiment [2], in experiment [3], in experiment [4] and in experiment [5] was “inactive” each time.

On to `O=c1cc(-c2ccccc2)oc2c1ccc1ccccc12`, for which the Potency in [6] was more than 46 µM; in experiment [1], more than 46 µM; in experiment [7] it was 12.6 µM (active); in experiment [5], 2 µM (active). Also, in experiment [8], the Potency entry was “inactive”. In addition, in experiment [9], the compound was classed as inactive.

In the case of `CC(C)C[C@@H](CC(=O)N[C@@H](CCC(=O)O)CC(=O)O)NC(=O)[C@@H]1CNCC[C@H]1NC(=O)C[C@@H](NC(=O)C[C@H](Cc1ccccc1)NC(=O)[C@@H]1CNCC[C@H]1N)C(C)C`, the Potency in experiment [1] is more than 46 µM. The Potency entry in [2], in experiment [10], in [4] and in experiment [5] was “inactive” throughout.

Turning to `NCCC[C@@H](CC(=O)N[C@@H]1CCCC[C@H]1C(=O)N[C@H](CC(=O)N[C@@H](CCC(=O)O)CC(=O)O)Cc1ccccc1)NC(=O)C[C@H](CO)NC(=O)[C@@H]1CCCC[C@H]1N`, the Potency in [1] is more than 46 µM. Besides, the Potency entry in experiment [3], in experiment [4] and in [5] was “inactive” throughout.

Turning to `CC(C)C[C@@H](CC(=O)N[C@@H](CCCN)CC(=O)N[C@@H]1CCNC[C@H]1C(=O)N[C@H](CC(=O)N[C@@H](CCC(=O)O)CC(=O)O)Cc1c[nH]c2ccccc12)NC(=O)[C@@H]1CNCC[C@H]1N`, the Potency in [1] was more than 46 µM. Further, the Potency entry in experiment [10], in experiment [4] and in experiment [5] was “inactive” in each case.

With `C=C[C@@](C)(O)CC[C@H]1[C@]2(C)CCCC(C)(C)[C@H]2CC[C@]1(C)O`, the Potency was more than 46 µM in experiment [6], more than 46 µM in [1] and 2 µM (active) in [5]. For the same compound, the Potency entry in experiment [4] is “inactive”.

Take `NCCC[C@@H](CC(=O)N[C@@H]1CCCC[C@H]1C(=O)N[C@H](CC(=O)N[C@@H](CCC(=O)O)CC(=O)O)Cc1c[nH]c2ccccc12)NC(=O)C[C@H](Cc1ccccc1)NC(=O)[C@@H]1CCCC[C@H]1N`: in experiment [1], the Potency is more than 46 µM. In addition, the Potency entry in [2], in [3], in experiment [10], in experiment [4] and in experiment [5] was “inactive” throughout.

On to `CC(C)C[C@@H](CC(=O)N[C@H](CC(=O)N[C@@H]1CCNC[C@H]1C(=O)N[C@H](CC(=O)N[C@@H](CCC(=O)O)CC(=O)O)Cc1c[nH]c2ccccc12)C(C)C)NC(=O)[C@@H]1CNCC[C@H]1N`, for which the Potency in experiment [1] was more than 46 µM. For the same compound, the Potency result in experiment [3], in experiment [4] and in [5] was “inactive” in each case.

With `NCCC[C@@H](CC(=O)N[C@@H]1CCNC[C@H]1C(=O)N[C@H](CC(=O)N[C@@H](CCC(=O)O)CC(=O)O)Cc1c[nH]c2ccccc12)NC(=O)C[C@H](Cc1ccccc1)NC(=O)[C@@H]1CCCC[C@H]1N`, the Potency in experiment [1] was more than 46 µM. Moreover, the Potency result in experiment [3], in experiment [10], in experiment [4] and in [5] was “inactive” throughout.

Turning to `CC(C)C[C@@H](CC(=O)N[C@@H](CCCN)CC(=O)N[C@@H]1CCCC[C@H]1C(=O)N[C@H](CC(=O)N[C@@H](CCC(=O)O)CC(=O)O)CC(C)C)NC(=O)[C@@H]1CNCC[C@H]1N`, the Potency in experiment [1] was more than 46 µM. The Potency result in [2], in experiment [3], in experiment [4] and in experiment [5] was “inactive” throughout.
